Screening results from PubChem.
An excerpt weighted towards active compounds, which were near 2.9% of everything screened.
Mtb hypoxia inh = PubChem AID 1159583; fluorescence inhibition, % (test concentration not listed); 300,000 compounds, 0.1% hits; M. tuberculosis hypoxia-regulated fluorescent reporter, fluorescence; in the data active means fluorescence inhibition mostly above about 23%, no sharp cut-off; inactive means mostly below about 17%
FBA Mtb inh = Mtb FBA enzyme inhibitors, primary screen, biochemical, fluorescence, strain H37Rv; purified M. tuberculosis FBA, fluorescence read-out; Fructose-bisphosphate aldolase (Mycobacterium tuberculosis (strain ATCC 25618 / H37Rv)), …; AID 588726, 2011; 360,000 compounds, 2.3% hits; inhibition, % at 1 µM; in the data active means inhibition above about 27%;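 further: 0% = vehicle and 100% = reference inhibitor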
Target sequence (P9WQA3 whole entry, looked up): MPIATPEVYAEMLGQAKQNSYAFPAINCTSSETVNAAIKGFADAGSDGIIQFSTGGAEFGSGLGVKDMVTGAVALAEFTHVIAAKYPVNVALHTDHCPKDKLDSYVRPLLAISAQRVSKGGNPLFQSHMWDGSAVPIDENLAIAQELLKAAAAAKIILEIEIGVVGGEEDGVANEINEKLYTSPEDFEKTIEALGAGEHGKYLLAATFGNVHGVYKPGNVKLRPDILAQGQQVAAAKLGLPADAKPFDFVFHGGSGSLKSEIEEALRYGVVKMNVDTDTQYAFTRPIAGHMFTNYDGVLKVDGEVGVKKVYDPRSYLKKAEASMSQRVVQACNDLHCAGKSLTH
GDH-TPI counter = GDH-TPI coupling enzyme inhibitors, primary screen, artefact control for M. tuberculosis FBA inhibitor project, biochemical, absorbance, full deck; GDH-TPI coupled enzyme counterscreen, NADH absorbance; inhibition, % at 4.8 µM; 360,000 compounds, 1.2% hits; AID 588335, 2011; in the data active means inhibition above about 30%;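 further: 0% = DMSO wells and 100% = wells lacking the enzyme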
FadD28 binding = inhibitors of FadD28 bisubstrate probe binding, primary screen, biochemical, fluorescence polarization, single point; Mycobacterium tuberculosis FadD28 fatty-acid-AMP ligase; inhibition, % at 12.5 µM; 360,000 compounds, 0.22% hits; AID 588549, 2011; in the data active means inhibition above about 8.5%, passing the limit was not always enough
Mtb BioA inh = M. tuberculosis BioA enzyme inhibitors, primary screen, biochemical, plate reader, single point, HTS; 7,8-diaminopelargonic acid synthase BioA (Mycobacterium tuberculosis); purified M. tuberculosis BioA enzyme; inhibition, % at 9.99 µM; 360,000 compounds, 0.096% hits; in the data active means inhibition above about 40%
The depositor's hits bear a star; ? = inconclusive; / = no result shown; + = active, no number.

SMILES | Mtb hypoxia inh | FBA Mtb inh | GDH-TPI counter | FadD28 binding | Mtb BioA inh
COc1ccc(NC(=O)N(C)C[C@@H]2Oc3ncc(-c4cccnc4)cc3C(=O)N([C@H](C)CO)C[C@H]2C)cc1 | / | / | / | / | 9
C[C@@H]1CCCCO[C@@H](CN(C)Cc2ccc(Cl)c(Cl)c2)[C@@H](C)CN([C@H](C)CO)C(=O)c2cc(NS(C)(=O)=O)ccc2O1 | / | / | / | / | 1
O=C(Cc1ccccn1)NCC[C@@H]1CC[C@@H](NC(=O)Nc2ccc(F)cc2)[C@H](CO)O1 | / | / | / | / | 1
COCC(=O)N1C[C@@H]2[C@H](c3ccccc31)[C@H](CO)N2C(=O)Nc1ccccc1Cl | / | / | / | / | -3
CCCNC(=O)C[C@@H]1C[C@H]2c3cc(NC(=O)NC4CCCCC4)ccc3O[C@H]2[C@H](CO)O1 | / | / | / | / | -2
O=C(C1=C(O)C(=O)N(CCN2CCOCC2)C1c1cccc(Br)c1)c1cc2ccccc2o1 (stereo not given) | -8 | 134* | 10 | 1 | -1
Cc1cc(=O)oc2cc3c(cc12)OCO3 | -8 | + | 20 | 0 | -1
COc1ccc(/C=C/C(=O)NC(=S)Nc2ccc(S(=O)(=O)Nc3nccnc3OC)cc2)cc1 | 8 | 0 | 49* | -3 | -1
O=C(c1cnc2sccn2c1=O)N(Cc1ccccc1)c1ccccn1 | 6 | 0 | 33* | 1 | -1
CS(=O)(=O)Nc1ccc(-c2cn3cccnc3n2)cc1 | 11 | 115* | 16 | 1 | 2
COc1ccc(/C=C/c2cc(-c3ccc(C)cc3)o[n+]2C)cc1 | / | 12 | 55* | 1 | 8
N=c1c(C(=O)NCc2ccco2)cc2c(=O)n3ccccc3nc2n1Cc1ccccc1 | / | 163* | 15 | ? | -1
NC(=O)c1cc(Cc2ccccc2)sc1NC(=O)c1ccco1 | 7 | 3 | 39* | -7 | /
Cc1nc2c(C(=O)NCc3ccco3)cnn2c(C)c1Cc1ccc(F)cc1Cl | 14 | 26 | 6 | 2 | 12
CC(C)CCn1c(N)c(S(=O)(=O)c2cccs2)c2nc3ccccc3nc21 | -13 | 116* | 12 | -7 | 0
N#C/C(=C/c1ccc(Br)o1)C(N)=O | / | 0 | 45* | 0 | 0
Nc1ccc(O)c(-c2nc3ccccc3s2)c1 | / | 4 | 23 | -4 | -4
O=C(Cc1ccc2c(c1)OCCO2)NN=Cc1ccco1 | 5 | / | / | / | /
Nc1c(C(=O)c2ccccc2)oc2ccc([N+](=O)[O-])cc12 | -4 | 3 | 34* | -1 | /
C[C@@H]1CN([C@H](C)CO)C(=O)c2cc(NC(=O)CCN3CCOCC3)ccc2O[C@@H]1CN(C)Cc1ccc(Oc2ccccc2)cc1 | / | / | / | / | 1
CC=CC=CC(=O)Nc1cccc(C2=NOC3(C2)CC(C(N)=O)N(C(=O)c2cc([N+](=O)[O-])cc([N+](=O)[O-])c2)C3)c1 (stereo not given) | 57* | / | / | / | /
CCCCNc1c(-c2cccc(-c3cc(C(C)=O)cs3)c2)nc2cc(C)ccn12 | 11 | 3 | 33* | -2 | 1
CCOC(=O)c1[nH]c2ccc(C)cc2c1NC(=O)CN1CCCCC1 | / | 21 | 15 | -1 | 0
CCCCNC(=S)N/N=C/c1ccc(C)s1 | / | 6 | 63* | -1 | -2
O=C1CC(C(=O)Nc2ccc(Cl)cc2)S/C(=N\N=C\c2ccco2)N1 (stereo not given) | / | -2 | 56* | -3 | -1
SMILES | Mtb hypoxia inh | FBA Mtb inh | GDH-TPI counter | FadD28 binding | Mtb BioA inh
CC12CCCC(=O)C1CCC(=Cc1ccco1)C2=O (stereo not given) | / | -3 | 32* | 0 | -2
Cc1ccc(-c2cn3cccnc3n2)cc1 | 15 | + | 7 | -4 | 0
Nc1ccc(C(=O)N/N=C/c2c[nH]c3ccccc23)cc1 | / | 0 | 41* | 0 | -1
O=C(C[C@H]1CC[C@H]2[C@@H](COC[C@H](O)CN2Cc2cccc(C(F)(F)F)c2)O1)NCCc1ccncc1 | / | / | / | / | 2
C=CCNC(=O)/C(=C\C=C\c1ccccc1)NC(=O)c1ccccc1Cl | 12 | -3 | 31* | -4 | /
CCOCCC(=O)Nc1ccc2c(c1)c(=O)n(C)n2C/C=C/c1ccccc1 | / | 113* | 4 | -2 | 1
Cc1c(C(=O)N2CCN(S(=O)(=O)c3cccs3)CC2)oc2ccc(F)cc12 | -6 | 4 | 6 | 0 | -5
COc1ccc2[nH]c3c(NCCN4CCCCC4)ncnc3c2c1 | 5 | 25 | 15 | 1 | 2
